# The campaign covered roughly 39,000 compounds. About 3,300 (8.5%) were called active. This excerpt belongs to a sample that is enriched for actives.
# Test system: HepG2
# Assay: cytotoxicity call (relative viability < 0.9)
# Conditions: 10 µM
row,SMILES,cytotoxicity call
1,COc1ccc([Si](C)(C)[C@@H]2[C@@H](CCO)O[C@]3(C(=O)N(Cc4cccc(N5C(=O)c6ccccc6Oc6ccccc65)c4)c4ccccc43)[C@H]2C)cc1,active
2,C=CCNc1ncnc2c1cnn2C,inactive
3,CC(=O)N[C@@H]1[C@@H](OCCOc2ccc(Cl)cc2C)O[C@H](CO)[C@H](O)[C@@H]1O,inactive
4,O=C(/C=C/c1ccc(CNc2ccc([C@H]3O[C@@H](CSc4ccncc4)C[C@H](c4ccccc4)O3)cc2)cc1)NO,active
5,Nc1ncnc2c1ncn2CCN1CCOCC1,inactive
6,COc1ccccc1C#Cc1cnc2c(c1)C(=O)N([C@H](C)CO)C[C@@H](C)[C@H](CN(C)C(=O)CC1CC1)O2,inactive
7,C[C@@H]1CCCCO[C@H](CN(C)Cc2ccc(C(F)(F)F)cc2)[C@H](C)CN([C@@H](C)CO)C(=O)c2cc(NC(=O)c3ccncc3)ccc2O1,inactive
8,O=C(C[C@@H]1CC[C@@H]2[C@H](COC[C@@H](O)CN2S(=O)(=O)c2ccc(Cl)cc2)O1)NCc1ccncn1,inactive
9,C[C@@H]1CCCCO[C@@H](CN(C)C(=O)Nc2cccc3ccccc23)[C@H](C)CN([C@@H](C)CO)C(=O)c2cc(NS(=O)(=O)c3cccs3)ccc2O1,inactive
10,C[C@@H]1CCCCO[C@H](CN(C)C(=O)Cc2ccccc2)[C@@H](C)CN([C@@H](C)CO)C(=O)c2cc(NC(=O)Nc3ccc(C(F)(F)F)cc3)ccc2O1,inactive
11,C[C@@H]1CCCCO[C@@H](CN(C)S(=O)(=O)c2ccccc2)[C@@H](C)CN([C@@H](C)CO)C(=O)c2cc(NC(=O)Nc3cccc4ccccc34)ccc2O1,inactive
12,Clc1ccc(Cn2cccc2)cn1,inactive
13,C[C@H](CO)N1C[C@H](C)[C@@H](CN(C)Cc2ccc(Oc3ccccc3)cc2)Oc2ccc(NC(=O)CCC(F)(F)F)cc2C1=O,inactive
14,C[C@@H]1O[C@@H](O)[C@H](O)[C@H](O)[C@H]1O,inactive
15,COCCNC(=O)c1ccc(N2C[C@H]3C[C@@H](C2)c2cccc(=O)n2C3)c(NC(=O)c2ccc(OC)cc2)c1,inactive
16,CCOC(=O)c1cc2c(c(-c3cccc(Br)c3)n1)[C@@H](CCO[Si](C)(C)C(C)(C)C)N([S@](=O)C(C)(C)C)C2,inactive
17,C[C@@H]1CCCCO[C@@H](CN(C)CC2CCCCC2)[C@@H](C)CN([C@H](C)CO)C(=O)c2cc(NC(=O)Nc3ccc4c(c3)OCO4)ccc2O1,active
18,O=C(Nc1ccc(C(F)(F)F)cc1)Nc1ccc2c(c1)[C@H]1C[C@@H](CC(=O)N3CCc4ccccc4C3)O[C@H](CO)[C@H]1O2,active
19,C[C@@H]1CN([C@@H](C)CO)C(=O)CCCn2cc(nn2)CO[C@H]1CN(C)C(=O)Nc1ccc2c(c1)OCCO2,inactive
20,Cc1ccc(S(=O)(=O)N(C)C[C@@H]2OCCCC[C@H](C)Oc3ccc(NC(=O)Nc4ccc(C(F)(F)F)cc4)cc3C(=O)N([C@H](C)CO)C[C@H]2C)cc1,inactive
21,CCC(=O)C12CC3CC(CC(C3)C1)C2,inactive
22,C[C@@H]1CN([C@H](C)CO)C(=O)Cc2cc(NC(=O)c3ccncc3)ccc2O[C@H]1CN(C)S(=O)(=O)c1cn(C)cn1,inactive

row,SMILES,cytotoxicity call
1,C[C@@H]1CCCCO[C@H](CN(C)C(=O)Nc2ccc(C(F)(F)F)cc2)[C@@H](C)CN([C@@H](C)CO)C(=O)c2cc(NC(=O)Nc3ccccc3)ccc2O1,active
2,CO[C@H]1/C=C\O[C@@]2(C)Oc3c(C)c(O)c4c(c3C2=O)[C@]2(C=C(NC(=O)/C(C)=C\C=C/[C@@H](C)[C@@H](O)[C@@H](C)[C@@H](O)[C@@H](C)[C@@H](OC(C)=O)[C@@H]1C)C4=O)OCC(=O)O2,inactive
3,Cc1ccc(S(=O)(=O)N(C)C[C@@H]2OCCCC[C@@H](C)Oc3ccc(NC(=O)CCC(F)(F)F)cc3C(=O)N([C@H](C)CO)C[C@H]2C)cc1,inactive
4,COc1ccc(S(=O)(=O)Nc2ccc3c(c2)C(=O)N([C@H](C)CO)C[C@@H](C)[C@@H](CN(C)S(=O)(=O)c2cccs2)O3)cc1,inactive
5,C[C@@H]1CCCCO[C@H](CN(C)C(=O)Nc2ccc(C(F)(F)F)cc2)[C@@H](C)CN([C@H](C)CO)C(=O)c2cc(NC(=O)CCCCCC(=O)Nc3ccccc3N)ccc2O1,inactive
6,CO[C@@H](CN(C)S(=O)(=O)c1ccc(C)cc1)[C@H](C)CN([C@H](C)CO)S(=O)(=O)c1cccc(Cl)c1,inactive
7,NC(Cc1ccc(O)c(O)c1)C(=O)O (stereo not drawn),active
8,C[C@@H]1CCCCO[C@@H](CN(C)CC2CC2)[C@@H](C)CN([C@H](C)CO)C(=O)c2cc(NC(=O)CCC(F)(F)F)ccc2O1,inactive
9,CN1CCN(CCO)C(=O)C12CCN([C@H]1CCOC1)CC2,inactive
10,Cn1cc(-c2[nH]c3cc(NC(=O)[C@H](N)C4CCCCC4)cc4c3c2C=NNC4=O)cn1,active
11,C[C@H]1CN([C@@H](C)CO)C(=O)Cc2cc(NC(=O)Nc3ccc4c(c3)OCO4)ccc2O[C@@H]1CN(C)C(=O)Nc1ccc(C(F)(F)F)cc1,inactive
12,C[C@H](CO)N1C[C@H](C)[C@H](CN(C)Cc2ccncc2)Oc2ccc(NS(=O)(=O)c3cn(C)cn3)cc2CC1=O,inactive
13,CO[C@H]1CN(C)C(=O)c2cc(NS(=O)(=O)CC(F)(F)F)ccc2OC[C@@H](C)N(C(=O)c2ccc3c(c2)OCO3)C[C@H]1C,inactive
14,Cc1cc(O)c(C(=O)NC(C(=O)NC2C(=O)N3C(C(=O)O)=C(CSc4nnnn4C)CSC23)c2ccc(O)cc2)cn1 (stereo not drawn),inactive
15,C[C@@H]1CN([C@H](C)CO)C(=O)c2cc(NC(=O)CCCCCC(=O)Nc3ccccc3N)ccc2O[C@@H]1CN(C)Cc1ccccc1,inactive
16,COc1ccc(S(=O)(=O)Nc2ccc3c(c2)C(=O)N([C@@H](C)CO)C[C@@H](C)[C@@H](CN(C)Cc2ccc(C(=O)O)cc2)OCCCC[C@@H](C)O3)cc1,inactive
17,C[C@@H]1CCCCO[C@H](CN(C)C(=O)Nc2cccc3ccccc23)[C@H](C)CN([C@H](C)CO)C(=O)c2cc(NS(=O)(=O)c3ccc(Cl)cc3)ccc2O1,active
18,COc1cccc(S(=O)(=O)N(C)C[C@@H]2Oc3cc(C4=CCCC4)ccc3S(=O)(=O)N([C@H](C)CO)C[C@@H]2C)c1,inactive
19,CCOC(=O)C[C@H]1CCCNC1,inactive
20,COc1ccccc1C#Cc1cnc2c(c1)C(=O)N([C@@H](C)CO)C[C@@H](C)[C@H](CN(C)S(=O)(=O)c1cn(C)cn1)O2,active
21,O=C1N[C@@H](c2ccccc2)COCc2cn(nn2)CC[C@@H](Cc2ccc(C(F)(F)F)cc2)C(=O)N[C@@H](c2ccccc2)COCc2cn(nn2)CC[C@H]1Cc1ccc(C(F)(F)F)cc1,inactive
22,N[C@H](C(=O)O)c1cc(O)cc(O)c1,inactive

row,SMILES,cytotoxicity call
1,C[C@@H]1CN([C@@H](C)CO)C(=O)Cc2cc(NC(=O)Nc3ccc(F)cc3)ccc2O[C@@H]1CN(C)Cc1ccc(Cl)c(Cl)c1,active
2,C[C@@H]1CN([C@H](C)CO)C(=O)c2cc(NC(=O)NC3CCCCC3)ccc2O[C@@H]1CN(C)C(=O)Nc1cccc2ccccc12,inactive
3,COc1ccc(CNC(=O)C[C@@H]2C[C@@H]3c4cc(NC(=O)NC5CCCC5)ccc4O[C@@H]3[C@@H](CO)O2)cc1,inactive
4,COc1ccc2c3c([nH]c2c1)[C@H](CO)N(C[C@]13CCN(CC1)Cc1ccccc1)C(=O)CN1CCOCC1,active
5,CCNC(=O)CCC(N)C(=O)[O-].[K+] (stereo not drawn),inactive
6,NCc1cc2ccc(F)cc2[nH]c1=O,inactive
7,Cc1noc(C)c1S(=O)(=O)Nc1ccc2c(c1)CC(=O)N([C@@H](C)CO)C[C@@H](C)[C@@H](CN(C)Cc1ccc3c(c1)OCO3)O2,inactive
8,C[C@@H]1CN([C@H](C)CO)C(=O)Cc2cc(NC(=O)c3ccncc3)ccc2O[C@@H]1CN(C)C(=O)NC1CCCCC1,inactive
9,CNC(=O)C[C@H]1CC[C@@H]2[C@H](COC[C@H](O)CN2C(=O)Nc2cccc(OC)c2)O1,inactive
10,CCS(=O)(=O)N1CCNCC1,inactive
11,C[C@@H]1CN([C@H](C)CO)C(=O)Cc2cc(NS(=O)(=O)c3cccs3)ccc2O[C@@H]1CN(C)S(=O)(=O)c1cccs1,inactive
12,COc1ccc(-n2nc(C(=O)NCC(=O)N3CCN(c4ccccc4)CC3)c3ccccc3c2=O)c(OC)c1,inactive
13,S=C(SN1CCOCC1)N1CCOCC1,inactive
14,C[C@H]1CN([C@@H](C)CO)C(=O)c2ccccc2-c2ccccc2CO[C@@H]1CN(C)C(=O)Nc1ccc(F)cc1,inactive
15,O=C1c2c(O)cccc2C(C2OC(CO)C(O)C(O)C2O)c2cc(CO)cc(O)c21 (stereo not drawn),active
16,COc1ccc(NC(=O)Nc2ccc3c(c2)C(=O)N([C@H](C)CO)C[C@@H](C)[C@H](CN(C)Cc2ccc(Oc4ccccc4)cc2)O3)cc1,inactive
17,NNC(=O)c1ccncc1,inactive
18,CNc1ncnc2c1ncn2[C@@H]1O[C@H](CO)[C@@H](O)[C@H]1O,inactive
19,C[C@@H]1CN([C@@H](C)CO)C(=O)c2cccc(NC(=O)Nc3ccc(C(F)(F)F)cc3)c2O[C@@H]1CN(C)Cc1ccc(C(=O)Nc2ccccc2N)cc1,active
20,COc1ccc(CNC(=O)C[C@@H]2C[C@H]3c4cc(NC(=O)NC5CCCC5)ccc4O[C@H]3[C@H](CO)O2)cc1,inactive
21,C[C@@H]1CCCCO[C@H](CN(C)C(=O)Cc2ccccc2)[C@H](C)CN([C@@H](C)CO)C(=O)c2cc(NC(=O)NC3CCCCC3)ccc2O1,inactive
